This is an account of results in PubChem BioAssay AID2685 (National Center for Advancing Translational Sciences (NCATS), 2010).

Among all 320,000 compounds or so, about 2,100 (0.66%) were called active. Inconclusive results (about 53%) are left out. The sample holds actives, similar compounds and a random draw of the others, so the mix is not that of the screen. The call rests on the fitted dose curve; in most records, active means well fitted inhibition curve with a large enough effect in the signal ratio, with a control signal flat (not every such curve was filed as active); inconclusive means small, poorly fitted or top-dose-only effect, or effect the other way, or a change in a side signal; inactive means flat fitted curve, though single readings scatter; the % refers to the signal ratio.
Potency means the concentration at half of the fitted maximal effect.

The nature of the assay: qHTS Assay for Lipid Storage Modulators in Drosophila S3 Cells.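 On cell number change: cells counted by Cell Tracker Red CMTPX staining in the red channel.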 On lipid storage change, negative = inhibition: on the % scale 0 is the no-effect control and ±100 the full control effect. The settings on record: BODIPY lipid droplet fluorescence, 18-24 h, cells fed with added oleic acid; cell number change: measured here: cell count max response; series mostly up to 46.1 µM; lipid storage change, negative = inhibition: at the top concentration. An outline of the steps:
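Drosophila S3 cells got compounds at several concentrations plus oleic acid (400 uM solution). Laser-scanning cytometry with 488 nm excitation read lipid droplets at 500-530 nm and cells at 575-640 nm. Percent activity was relative to 20 uM Triacsin C.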
Take `COCCCNC(=O)COc1cc2c(c3oc(=O)c(C)c(C)c13)CCC(C)(C)O2`: the “lipid storage change, negative = inhibition” value is -1.02% (inactive) and the cell number change is 14.5%.

Regarding `O=C(CN(c1ccccc1)S(=O)(=O)c1ccccc1)N/N=C/c1ccco1`, the “lipid storage change, negative = inhibition” value was 11.2% (inactive) and the cell number change was 6.67%.

In the case of `Cc1ccc(N(CC(=O)NC2CCCCC2C)S(=O)(=O)c2c(C)noc2C)cc1` (stereo not drawn), the result was inactive and the cell number change stood at 1.18%.

Turning to `Cc1cc(C)cc(-n2c(C)cc(/C=N/NC(=O)c3ccncc3)c2C)c1`, the “lipid storage change, negative = inhibition” value was -9.31% (inactive) and the cell number change was determined as -4.41%.

As for `O=C1COc2ccc(S(=O)(=O)N3CCN(c4cccc(Cl)c4)CC3)cc2N1`, the “lipid storage change, negative = inhibition” value is 8.29% (inactive) and the cell number change was -0.295%.

Turning to `COc1ccc2c(c1)C(C)=CC(C)(C)N2C(=O)C(C)N1C(=O)c2ccccc2C1=O` (stereo not drawn), the “lipid storage change, negative = inhibition” value is 5.97% (inactive) and the cell number change came to 1.95%.

On to `O=Cc1ccc(N2N=C(c3ccccc3)CC2c2ccccc2)cc1` (stereo not drawn), for which the “lipid storage change, negative = inhibition” value is 2.28% (inactive) and the cell number change came to -15.5%.

In the case of `CC(C)COc1ccc(CSCCNC(=S)Nc2ccccc2)cc1`, the “lipid storage change, negative = inhibition” value was -21% (inactive).

Regarding `O=c1oc(-c2ccccc2)nc2sc3c(c12)CCCC3`, the compound was called inactive.

As for `Cc1cc(C)c(S(=O)(=O)N2CCN(C(=O)N3CCOCC3)CC2)c(C)c1`, the Potency is 3.66 µM (active) and the cell number change is -4.21%.

Consider `Cc1c(NC(=O)c2ccc(N(C)S(=O)(=O)c3ccccc3)cc2)c(=O)n(-c2ccccc2)n1C`, for which the “lipid storage change, negative = inhibition” value is 3.31% (inactive) and the cell number change is 0.409%.

For `O=C1C2CCCN2C(c2cccs2)N1c1ccc(Cl)cc1` (stereo not drawn), the “lipid storage change, negative = inhibition” value is 11.3% (inactive) and the cell number change is 6.57%.

Consider `CCc1cc(C(=O)Nc2nc(-c3ccccn3)cs2)sc1C`, for which the Potency is 5.17 µM (active) and the cell number change was 3.52%.

`CC(C)(C)OC(=O)NCCCC(CCCNC(=O)OC(C)(C)C)C(=O)O`: the Potency was 16.4 µM (active) and the cell number change is -6.12%.

As to `CCN(CC(=O)NCc1ccc(F)cc1)C(=O)c1cccnc1SC`, the “lipid storage change, negative = inhibition” value is 22.9% (inactive) and the cell number change is 23.4%.

Turning to `O=C(NCc1ccccc1Cl)c1cnccc1C(F)(F)F`, the result was inactive and the cell number change is 0.794%.

On to `Cc1cccc(Cc2c(C)[nH]c(=O)c(C#N)c2C)c1`, for which the cell number change was -1.36% and the lipid storage change, negative = inhibition was -17.3% [at 9.22 µM] (inactive).

On to `CC(C)(C)C(=O)c1sc2nc(-c3cccs3)cc(C(F)(F)F)c2c1N`, for which the call was inactive and the cell number change is -8.91%.

Consider `CCCCCCCCCCCCOC(=O)C[N+](C)(C)C`, for which the “lipid storage change, negative = inhibition” value is -4.89% (inactive) and the cell number change was found to be -12.3%.

`O=C(COC(=O)c1cc(-c2ccccc2)nc2ccccc12)Nc1ccc2c(c1)OCO2`: the compound was classed as inactive and the cell number change stood at 2.4%.

Regarding `O=C(CCc1nnc2ccc(NCc3ccccc3Cl)nn12)NC1CCCC1`, the compound was classed as inactive and the cell number change turned out to be 3.96%.

With `CC1=C(C#N)C(NC(=O)C2CCCCC2)(C(F)(F)F)C(=O)N1` (stereo not drawn), the “lipid storage change, negative = inhibition” value was 5.78% (inactive) and the cell number change was 14.5%.

In the case of `COc1ccccc1N(CC(=O)NCCc1ccccc1)C(=O)CCC(=O)Nc1nccs1`, the Potency is 2.06 µM (active) and the cell number change was -5.22%.

On to `O=C(c1cnccn1)N1CCN(c2ccccc2F)CC1`, for which the “lipid storage change, negative = inhibition” value was 8.36% (inactive) and the cell number change came out at -10.1%.

Consider `N#Cc1ccc(-c2csc(-c3ccno3)n2)cc1`, for which the “lipid storage change, negative = inhibition” value is 7.03% (inactive) and the cell number change was 9.9%.

`CN(c1ccccc1)S(=O)(=O)c1ccc(C(=O)N2CCCC2)cc1`: the call was inactive and the cell number change is -4.2%.

As to `CCCCC[C@H](O)/C=C/[C@H]1C=CC(=O)[C@@H]1C/C=C\CCCC(=O)O`, the “lipid storage change, negative = inhibition” value is -2.66% (inactive) and the cell number change is 10.2%.

In the case of `Cc1cc(=O)oc2cc(Oc3ncccc3[N+](=O)[O-])ccc12`, the “lipid storage change, negative = inhibition” value is -0.796% (inactive) and the cell number change is 13.9%.

As for `CC1Cc2ccccc2N1C(=O)CSc1nnc2c(n1)[nH]c1ccccc12` (stereo not drawn), the “lipid storage change, negative = inhibition” value was 9.27% (inactive) and the cell number change worked out at 3.16%.

Take `CN1CCC(N(C)C(=S)NC(=O)C23CC4CC(CC(C4)C2)C3)CC1`: the “lipid storage change, negative = inhibition” value is -6.23% (inactive) and the cell number change was -1.68%.

For the compound `CN(C)S(=O)(=O)c1ccc(C(=O)/C=C/c2cccnc2)cc1`, the Potency was 0.326 µM (active) and the cell number change was 10.3%.

For the compound `CCC(CC)NC(=O)Nc1cccc(C)c1C`, the “lipid storage change, negative = inhibition” value is 3.89% (inactive) and the cell number change is -9.81%.

Regarding `CCN(CC)CCCNC(=O)CSc1nc(-c2ccc(F)cc2)cc(C(F)(F)F)n1`, the “lipid storage change, negative = inhibition” value is 0.643% (inactive) and the cell number change is 4.94%.

On to `CCN1C(=O)/C(=C2\SC(N3CCCCC3)=NC2=O)c2ccccc21`, for which the result was inactive and the cell number change is -29.3%.

With `O=C(CSc1nnnn1C1CCCC1)NCc1ccc2c(c1)OCO2`, the compound was classed as inactive.

For the compound `O=C(/C=C/c1cccc([N+](=O)[O-])c1)c1cccs1`, the Potency is 23.1 µM (active) and the cell number change was -11.1%.

Regarding `COCCCNC(=O)CN(c1cc(OC)ccc1OC)S(=O)(=O)c1ccccc1`, the compound was called inactive and the cell number change was 13.9%.

Turning to `CCCCC(C)n1[nH]c(=O)cc1N` (stereo not drawn), the Potency was 25.9 µM (active) and the cell number change was -24.5%.

As to `C=CCOc1ccc(/C=N/N2C(=O)C(CC(=O)Nc3ccc(F)cc3F)SC2=NC)cc1` (stereo not drawn), the Potency is 18.4 µM (active) and the cell number change was 23%.

As for `COc1ccc(C(C)=O)cc1CN1C(=O)NC2(CCCCCCC2)C1=O`, the “lipid storage change, negative = inhibition” value was 2.83% (inactive) and the cell number change was determined as 6.34%.

For the compound `O=C(NCc1c(Cl)cccc1Cl)c1ccc2nnsc2c1`, the “lipid storage change, negative = inhibition” value is 0.193% (inactive) and the cell number change was 12.5%.

Take `Cc1c(C(=O)n2cnc3ccccc32)cccc1[N+](=O)[O-]`: the “lipid storage change, negative = inhibition” value is 9.85% (inactive) and the cell number change was 23.4%.

Take `Cc1cccc(C)c1NC(=O)CN(C)C(=O)c1cccc(S(=O)(=O)N2CCN(C)CC2)c1`: the cell number change was 10.4% and the lipid storage change, negative = inhibition is -25% [at 0.0737 µM] (inactive).

Regarding `Oc1ccc(Br)cc1-c1cc(-c2ccccc2Cl)[nH]n1`, the compound was classed as inactive and the cell number change was -23.2%.

In the case of `CCOc1ccc(N=C2NC(=O)/C(=C/C(=O)OC)S2)cc1`, the Potency was 25.9 µM (active).

Consider `COC(=O)C1CCN(S(C)(=O)=O)CC1`, for which the “lipid storage change, negative = inhibition” value was 3.84% (inactive) and the cell number change turned out to be 4.24%.
